Sampled rows, rich in hits. Any-hit rate of the full collection: about 1.9%.
PME-1 inh: PME-1 (human) inhibition. recombinant PME-1, FP-Rh probe fluorescence polarization. inhibition, % at 5.9 µM. Q9Y570. hit rate 0.53% among 320,000. AID 2130;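 active = inhibition above the campaign mean of all compounds plus 3 SD, cut at about 26% in these data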;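 note: competitive labeling of PME-1 active site by serine hydrolase directed probe; 0% = PME-1 with DMSO and 100% = wells lacking PME-1 enzyme; inhibitors block probe labeling so polarization falls and inhibition rises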
Target sequence (Q9Y570 whole entry, looked up): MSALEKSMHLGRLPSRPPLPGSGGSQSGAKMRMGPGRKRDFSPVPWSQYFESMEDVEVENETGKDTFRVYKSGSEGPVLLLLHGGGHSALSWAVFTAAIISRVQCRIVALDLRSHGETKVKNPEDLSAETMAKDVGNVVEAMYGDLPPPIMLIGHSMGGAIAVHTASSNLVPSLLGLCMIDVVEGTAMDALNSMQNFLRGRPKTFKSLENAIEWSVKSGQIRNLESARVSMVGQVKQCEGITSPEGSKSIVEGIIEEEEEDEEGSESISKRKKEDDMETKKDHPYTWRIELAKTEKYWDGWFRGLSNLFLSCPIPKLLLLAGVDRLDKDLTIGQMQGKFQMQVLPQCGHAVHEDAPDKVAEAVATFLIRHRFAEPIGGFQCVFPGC
LYPLA1 counter: blocks human lysophospholipase 1, a PME1 counter-screen | O75608 | recombinant LYPLA1, FP-Rh probe fluorescence polarization | inhibition, % at 5.9 µM | hit rate 0.16% among 320,000 | AID 2174;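 active = inhibition above the mean of all tested compounds plus 3 SD, set per campaign, cut at about 14% in these data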;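 note: inhibitors block serine hydrolase probe labeling of LYPLA1 so polarization falls; 0% = enzyme with DMSO and 100% = wells lacking LYPLA1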
Fam108B counter: counter-screen for RBBP9 inhibitors: inhibitors of mouse Fam108B; recombinant Fam108B, FP-Rh probe fluorescence polarization; inhibition, % at 9.51 µM; hit rate 0.33% among 300,000;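 active = inhibition above the screen mean inhibition plus 3 SD, computed separately per campaign, cut at about 18% in these data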;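 note: inhibitors lower polarization as less probe binds the enzyme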
GSTO1 inh: GSTO1 inhibition, counter-screen for RBBP9 inhibitors; recombinant GSTO1, activity-based probe fluorescence polarization; inhibition, % at 5.96 µM; hit rate 1.1% among 300,000;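 active = inhibition above the campaign mean inhibition plus 3 SD, cut at about 35% in these data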;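 note: 0% = GSTO1-1 with DMSO and 100% = wells lacking GSTO1-1 enzyme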
LYPLA2 inh: counter-screen for PME1 inhibitors: inhibitors of human LYPLA2 | O95372 | recombinant LYPLA2, FP-Rh probe fluorescence polarization | inhibition, % at 5.9 µM | hit rate 0.38% among 320,000 | AID 2177;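 active = inhibition above the screen-wide mean plus 3 SD, limit set per campaign, cut at about 26% in these data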;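 note: 0% = LYPLA2 with DMSO and 100% = wells lacking LYPLA2 enzyme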
PREPL inhibitor: inhibits the human prolyl oligopeptidase-like enzyme. Q4J6C6. recombinant PREPL, fluorescence polarization activity-based probe. inhibition, % at 5.96 µM. hit rate 0.68% among 320,000; in the data active = inhibition above about 43%;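 note: 0% = enzyme with DMSO and 100% = wells lacking enzyme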
LYPLA2 confirm: counter-screen for PME1 inhibitors: confirmation of human LYPLA2 inhibitors | recombinant LYPLA2, FP-Rh probe fluorescence polarization | shares compounds with LYPLA2 inh | inhibition, % at 5.9 µM | hit rate 72% among 1,100;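 active = mean inhibition across replicates above the hit cutoff set in the primary screen, cut at about 26% in these data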;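 note: blocked labeling of the enzyme by serine hydrolase FP-Rh probe lowers polarization; 0% = enzyme with DMSO and 100% = wells lacking LYPLA2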
LYPLA2 ABPP: LYPLA2 (human) inhibition, late stage results; AID 652029; inhibition, % at 20 µM; shares compounds with LYPLA2 inh; rhLYPLA2 in mouse brain proteome, gel ABPP FP-Rh; hit rate 30% among 150;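 active = inhibition of LYPLA2 enzyme probe labeling above about 50%, limit read from the data; inactive = inhibition below that limit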;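 note: loss of FP-Rh probe labeling of the LYPLA2 gel band measured as band density; 0% = DMSO only control band and 100% = blank gel background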
Starred values were filed as active, the others as inactive; x = no result shown.

SMILES	PME-1 inh	LYPLA1 counter	Fam108B counter	GSTO1 inh	LYPLA2 inh	PREPL inhibitor	LYPLA2 confirm	others
O=C(c1ccco1)N1CCN(C(=S)Nc2cccc([N+](=O)[O-])c2)CC1	-3.8	-1.9	-2.9	0.8	49.8*	-3.4	61.5*	LYPLA2 ABPP=36.0
CC12CCC(=O)N1C(C(=O)NNC(=O)c1cccc(Cl)c1)CS2 (stereo not given)	3.7	0.4	-2.1	1.3	35.3*	-0.1	6.2
CCOc1ccc(NC(=O)c2ccccc2NC(=O)CNC2CCCC(C)C2C)cc1 (stereo not given)	x	x	x	x	x	-3.3	x
O=C(Nc1ccc(N2CCN(C(=O)c3ccco3)CC2)cc1)c1ccccc1Br	-6.8	6.1	-0.4	-19.6	33.7*	6.8	29.6*
O=C(CN1CCN(C(=O)CNC(=O)c2ccc(N3CCCC3=O)cc2)CC1)Nc1ccccc1Cl	-1.4	3.4	x	x	49.8*	20.3	45.7*
Cc1ccccc1NC(=O)C(C)OC(=O)c1ccccc1C(=O)N(C)c1ccccc1 (stereo not given)	-4.7	-1.1	1.4	10.0	3.1	8.7	x
O=C(COC(=O)c1cnc(Cl)c(Cl)c1)NC1CC1	x	x	x	x	x	9.9	x
O=C(ON=C1CCN(c2ccc([N+](=O)[O-])cc2)CC1)c1ccccc1	-2.7	3.6	-3.7	3.4	36.6*	18.6	35.4*
Cn1c(SCc2ccc(F)cc2Cl)nc2ccccc2c1=O	-5.1	0.7	x	x	6.9	5.3	x
COc1ccccc1NC(=O)CON=C(N)CC(=O)NC1CCCCC1	6.7	3.0	x	x	3.5	6.2	x
COc1ccc(C(=O)ON=C2CCN(c3ccc([N+](=O)[O-])cc3)CC2)cc1	6.4	7.8	-0.9	-8.5	35.1*	25.3	38.7*
COc1cccc(/C=N/Nc2ccnc(=O)[nH]2)c1O	2.4	-1.4	-0.5	-22.7	-2.0	3.3	x
Nc1ccc(C(=O)N(CCO)CCO)cc1	2.6	-2.5	1.0	13.0	6.8	20.8	x
COC(=O)[C@]1(Cc2ccccc2)N[C@H](CN(C)C(=O)Nc2ccc(Cl)cc2)[C@@H]2C(=O)N(C)C(=O)[C@@H]21	x	x	x	x	x	14.3	x
CCN(C(=O)CSc1nnc(C(C)N(C)C)n1-c1ccc(F)cc1)C1CCS(=O)(=O)C1 (stereo not given)	4.1	-3.5	x	x	-4.8	2.0	x
CCOC(=O)CSc1nnc(CSc2nc3sc4c(c3c(=O)[nH]2)CCC4)n1-c1ccccc1	-0.2	6.0	10.3	-40.4	57.3*	23.1	51.0*
O=C(Nc1ccc(N2CCN(C(=O)c3ccco3)CC2)cc1)c1ccc([N+](=O)[O-])cc1Cl	3.3	2.6	4.5	3.1	39.7*	7.3	38.0*
Cc1ccc(C(=O)Nc2ccc(N3CCN(C(=O)c4ccco4)CC3)cc2)c(Cl)c1	1.0	8.8	-1.0	-6.0	41.8*	12.4	30.7*
Cc1ccc(C(=O)Nc2ccc(N3CCN(C(=O)c4cccs4)CC3)cc2)c(Cl)c1	-1.6	4.6	3.4	-9.3	47.3*	10.4	46.5*
O=C(CCc1nnc2ccc(N3CCCC3)nn12)Nc1ccc(F)cc1F	-1.5	-1.9	-1.8	5.7	0.1	9.4	x
CC(=O)NC(Cc1cc(C)ccc1C)C(=O)N1CCN(C(=O)c2ccc([N+](=O)[O-])cc2)CC1 (stereo not given)	1.3	1.3	-0.4	9.2	-1.7	5.2	x
COc1cccc(-c2nc(Oc3cccc(C)c3C)c3ccccc3n2)c1O	0.9	0.3	0.9	9.3	0.5	10.5	x
Nc1ccc(S(=O)(=O)c2ccc(Cl)cc2)cc1	-1.8	-0.6	-3.4	-3.5	1.0	4.7	x
COCCNC(=S)N=Nc1c(O)[nH]c2c(C)cc(C)cc12	-1.3	4.0	6.7	5.7	8.9	10.1	x
